The values below come from PubChem BioAssay AID1626 (SRMLSC, 2009).

In all, about 220,000 compounds went through this assay and about 2,000 (0.91%) were called active. Inconclusive results (about 2%) are left out. Rule as the data show it: inconclusive = inhibition above about 80% without an active follow-up result; inactive = below that; test concentration not stated here. A selection follows. Measured potencies and affinities stand elsewhere.

The assay in a line: M. tuberculosis H37Rv growth inhibitors, H37Rv strain (AID 1626).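 Also: bacteria incubated seven days before Alamar blue readout; 0% = bacteria only wells and 100% = bacteria with antibiotic wells.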 The conditions noted are these: stronger effect = higher value, concentration not given here.
By inhibition is commonly meant the drop in the measured response relative to a control, in per cent. For `O=C(CCC1CCCN(Cc2ccc3c(c2)OCCO3)C1)NCc1ccccc1F` (configuration not stated), the inhibition was -11.3% (inactive).
On to `CCCNC(=O)NC(=O)CSc1ccc2c(c1)OCCO2`, for which the inhibition was 5.15% (inactive).
For the compound `O=C(Nc1cc(C(F)(F)F)ccc1Cl)C1CCN(c2nnc(-n3cccc3)s2)CC1`, the inhibition is -3.21% (inactive).
For the compound `O=C(C1CCN(c2nnc(-n3cccc3)s2)CC1)N1CCOCC1`, the inhibition was 0.74% (inactive).
For `O=C(C1CCCN(c2nnc(-n3cccc3)s2)C1)N1CCN(c2ccccc2)CC1` (configuration not stated), the inhibition was 63.1% (inactive).
With `O=C(NCCCN1CCc2ccccc2C1)C1CCN(c2nnc(-n3cccc3)s2)CC1` the figure was -4.77% (inactive); with `COc1ccc(CN2C(=O)NC(=O)/C(=C\c3ccco3)C2=O)cc1`, -5.87% (inactive); with `O=C(O)c1cc([N+](=O)[O-])cc2c1nnn2O`, -1.94% (inactive).
In the case of `COc1ccc(N/C=C/C(=O)c2ccc(OC)c(OC)c2)cc1`, the inhibition is 47% (inactive).
As for `CCOc1ccccc1N/C=C/C(=O)C(C)(C)C`, the inhibition is 4.06% (inactive).
For the compound `COc1ccccc1Oc1ccc(N/C=C/C(=O)C(C)(C)C)cc1`, the inhibition was -4.81% (inactive).
With `CCOC(=O)c1ccc(NC(=O)Nc2ccc(OC)c(OC)c2)cc1` the figure was -4.38% (inactive).
As for `Cc1ccc(N/C=C/C(=O)C(C)(C)C)c(O)c1`, the inhibition is -0.76% (inactive).
As for `COc1cccc(Oc2ccc(N/C=C/C(=O)C(C)(C)C)cc2)c1`, the inhibition was 1.22% (inactive).
Turning to `COc1cc(C(=O)Nc2ccc3c(c2)OCCO3)ccc1OC(C)C`, the inhibition was -2.6% (inactive).
Regarding `CCOC(=O)c1ccc(N/C=C\C(=O)c2cccc(OC)c2)cc1`, the inhibition is 94.8% (inactive).
`COc1ccccc1N(C(=O)c1snc(C(N)=O)c1N)C(C(=O)NCCC(C)C)c1ccco1` (configuration not stated): the inhibition was -1.7% (inactive).
With `COc1ccc(C(=O)NC(=O)Nc2ncccc2C)cc1` the figure was -9.06% (inactive); with `O=C(N/N=C1\C(=O)c2cccc3cccc1c23)c1ccc(O)cc1`, 20.7% (inactive); with `N#C/C(=C\c1c(Cl)cccc1Cl)c1nn(-c2ccccc2)c(-n2cccc2)c1C#N`, -1.88% (inactive).
With `O=S(=O)(NCc1cccnc1)c1ccc(Cl)c(Cl)c1`, the inhibition was -0.1% (inactive).
With `CCOC(=O)c1c(-c2ccccc2)csc1NC(=O)CSc1nncs1` the figure was 4.86% (inactive).
As to `CCN(CC)C(=O)C(=O)c1cccn1-c1cccc(Cl)c1C#N`, the inhibition was -4.03% (inactive).
With `CC(=O)c1c(C)[nH]c(C(=O)NCCc2cccc(C)c2)c1C` the figure was 3.77% (inactive).
In the case of `CCn1c(COc2ccccc2)nc2ccccc21`, the inhibition was -0.43% (inactive).
With `O=C(Cc1csc(-c2ccccc2)n1)NCc1cccs1` the figure was 2.64% (inactive); with `COc1ccccc1C(=O)OCc1c(F)cccc1Cl`, -0.9% (inactive).
With `COC(=O)c1ccc(N/C=C/C(=O)c2ccc(OC)c(OC)c2)cc1` the figure was 36.6% (inactive); with `COc1ccc(C(=O)/C=C/Nc2ccc(NC(C)=O)cc2)cc1OC`, 0.63% (inactive); with `CCOC(=O)c1ccc(N/C=C/C(=O)c2ccc(OC)cc2)cc1`, 77.2% (inactive).
With `CCOC(=O)c1ccc(N/C=C/C(=O)c2ccco2)cc1` the figure was 76.7% (inactive); with `O=C(Nc1ccc(F)cc1F)c1cccnc1`, -2.1% (inactive).
Consider `O=C(NCCCCNC(=O)c1ccc(Br)s1)c1ccc(Br)s1`, for which the inhibition is -1.39% (inactive).
With `CCOc1ccc(NC(=O)c2ccccc2OCC(=O)c2ccccc2)cc1` the figure was 4% (inactive); with `COc1ccccc1-c1nnc(SCC(=O)N2CCOCC2)n1-c1ccccc1`, 1.2% (inactive); with `COCCn1c(C)cc(C(=O)CSc2nc(C)nc3sc4c(c23)CCC4)c1C`, -2.28% (inactive).
With `O=C(NCC(=O)N1CCC(N2CCCCC2)CC1)C1CCCCC1` the figure was -10.3% (inactive); with `CC(C)(C)c1nnc2sc(SCC(=O)N3CCc4ccccc43)nn2c1=O`, 1.69% (inactive).
With `CCS(=O)(=O)N1CCN(C2Cc3ccccc3C2)CC1` the figure was -4.5% (inactive); with `COc1ccc(NC(=O)COC(=O)CCCOc2ccc(Cl)cc2Cl)cc1`, 12.7% (inactive); with `Cc1cc(Cl)ccc1OCCCC(=O)NN`, -1.79% (inactive).
For `Cc1cc(Cl)ccc1OCCCC(N)=O`, the inhibition was -0.81% (inactive).
With `COC(=O)CCC(=O)Nc1ccc(Cl)c(Cl)c1` the figure was -2.69% (inactive); with `CCOC(=O)/C=C/C(=O)OCC(=O)Nc1ccc(OC)c(Cl)c1`, 3.02% (inactive).
For `COc1ccc(NC(=O)COC(=O)/C=C/C(=O)OCC(=O)Nc2ccc(OC)c(Cl)c2)cc1Cl`, the inhibition is -1.96% (inactive).
With `O=C(COC(=O)CCCOc1ccc(Cl)cc1Cl)Nc1cccc(Cl)c1`, the inhibition was 6.33% (inactive).
As to `O=C(O)CCCC(=O)Nc1ccc(Cl)c(Cl)c1`, the inhibition was -7.53% (inactive).
As to `COc1ccc(CNC(=O)CS(=O)Cc2nc(-c3ccccc3C)oc2C)cc1` (configuration not stated), the inhibition was 7.5% (inactive).
On to `COc1ccc(/C=N/NC(=O)c2ccc(CN3c4cccc5cccc(c45)S3(=O)=O)cc2)cc1`, for which the inhibition was 0.99% (inactive).
With `CCOC(=O)c1sc(NC(=O)CCCCl)nc1C` the figure was 6.92% (inactive); with `CC(C)Cn1c(N)c(C(=O)COC(=O)C2CCCCC2)c(=O)n(C)c1=O`, -2.8% (inactive); with `Cc1cc(NC(=O)COC(=O)c2ccc(S(=O)(=O)N3CCCC3)cc2)no1`, 5.16% (inactive).
With `CN(c1ccccc1C(=O)NC1CC2CCC1C2)S(=O)(=O)c1ccccc1` (configuration not stated) the figure was 5.72% (inactive).
With `CC1CCCC/C1=N\NC(=S)Nc1cccnc1` (configuration not stated) the figure was -2.62% (inactive); with `COc1ccc(NC(=O)CN(C)CC(=O)Nc2ccccc2SC)cc1Cl`, -0.42% (inactive); with `COc1ccccc1CNC(=O)CN(C)CC(=O)Nc1cccc(F)c1`, -0.48% (inactive).
Regarding `CCCCOc1ccc(C(C)NC(=O)C2CCCN(S(=O)(=O)CC)C2)cc1` (configuration not stated), the inhibition was -2.95% (inactive).
With `CCC(=NCCO)c1c(O)n(C2CCCCC2)c(=O)[nH]c1=O` the figure was 3.46% (inactive); with `CCOC(=O)c1cnc2ccc(C(=O)OC)cc2c1Nc1ccc(C(=O)O)cc1`, -2.69% (inactive).
As for `CCOC(=O)c1cnc2ccc(C)cc2c1Nc1ccc(N2CCOCC2)cc1`, the inhibition is 0.42% (inactive).
With `O=C(O)c1cc(-n2cccc2)ccc1N1CCOCC1`, the inhibition is -4.7% (inactive).
On to `COc1ccccc1NC(=S)NC1CCCCCC1`, for which the inhibition was -4.57% (inactive).
With `Cc1nn(C)c(C)c1/C=C(/C(=O)C(C)(C)C)n1cncn1` the figure was -5.89% (inactive).
With `CN(C)/C=C(/C(=O)c1ccccc1)n1cncn1` the figure was -12.5% (inactive).
On to `Cn1cnc([N+](=O)[O-])c1Oc1ccc2ccccc2c1`, for which the inhibition is 13.9% (inactive).
Consider `CCS(=O)(=O)c1c([N+](=O)[O-])ncn1C`, for which the inhibition was 76.2% (inactive).
With `Cc1cccc(Sc2c([N+](=O)[O-])ncn2C)c1` the figure was 4.79% (inactive); with `Cn1cnc([N+](=O)[O-])c1Cl`, 0.19% (inactive); with `Cc1cccc(C(=O)N=c2c(C#N)cc3c(=O)n4cccc(C)c4nc3n2Cc2ccco2)c1`, -8.85% (inactive).
`CCN(C(=O)COC(=O)c1cc(S(=O)(=O)Nc2c(C)n(C)n(-c3ccccc3)c2=O)ccc1Cl)C1CCCCC1`: the inhibition was -3.86% (inactive).
As to `Cc1cccc(NC(=O)CCOc2ccccc2)c1`, the inhibition is -1.8% (inactive).
For the compound `Cc1cc(C)n(-c2nc(-c3ccccc3)cs2)n1`, the inhibition is 4.34% (inactive).
With `O=C(CNC(=O)c1ccco1)OCc1ccc(C(=O)c2ccccc2)cc1` the figure was 3.51% (inactive); with `Cc1ccc(C)c(CSCC(=O)NCc2cccs2)c1`, -7.19% (inactive); with `Cc1cccc(N2CCN(Cc3ccoc3)CC2)c1C`, 2.81% (inactive).
Consider `Cc1cc(C)n(-c2nc(SCCN(C)C)c3c4c(sc3n2)COC(C)(C)C4)n1`, for which the inhibition was 14.6% (inactive).
In the case of `Cc1cc(C)n(-c2nc(SCC(=O)O)c3c4c(sc3n2)CCCC4)n1`, the inhibition was 63.1% (inactive).
Take `Cc1cc(C)n(-c2nc(SCC(=O)Nc3nccs3)c3c4c(sc3n2)COC(C)(C)C4)n1`: the inhibition is 23.3% (inactive).
For the compound `Cc1cc(C)n(-c2nc(NCCCN(C)C)c3c4c(sc3n2)CCCC4)n1`, the inhibition is 17.3% (inactive).
With `CC1(C)Cc2c(sc3nc(SCC(=O)O)[nH]c(=O)c23)CO1` the figure was -1.16% (inactive); with `CCCN(CC(=O)Nc1ccc(F)c(F)c1F)Cc1cc(=O)n2ccsc2n1`, -1.11% (inactive); with `O=C(NCc1ccco1)C12CC3CC(C1)CC(C(=O)NCc1ccco1)(C3)C2`, -5.09% (inactive).
Consider `O=c1c2ccccc2nc(-c2ccccc2Cl)n1O`, for which the inhibition was 2.24% (inactive).
With `O=c1c2ccccc2nc(-c2cccc(Cl)c2)n1O` the figure was 66.9% (inactive).
With `CC1CC(C)CN(c2ccc(C(=O)NCc3ccc4c(c3)OCO4)cc2[N+](=O)[O-])C1` (configuration not stated) the figure was 13.2% (inactive); with `Cc1ccccc1C(=O)Nc1ccc(C(=O)N/N=C/c2ccc(O)c(Br)c2)cc1`, 6.55% (inactive); with `CCOC(=O)N1CCC(NC(=O)C2CCCN(C(=O)c3cc4sccc4n3C)C2)CC1` (configuration not stated), -2.27% (inactive).
Turning to `O=C(NCCN1CCN(c2ccccc2)CC1)c1cccn2c(=O)c3ccccc3nc12`, the inhibition is 5.61% (inactive).
With `Cc1cc(NCCC(C)C)n2nc(C)c(-c3ccccc3)c2n1` the figure was 11.3% (inactive).
As for `Cc1cc(Cl)n2nc(C)c(-c3ccc(Cl)cc3)c2n1`, the inhibition is 0.72% (inactive).
With `COCCNc1cc(C)nc2c(-c3ccccc3OC)c(C)nn12` the figure was -2.69% (inactive).
In the case of `COc1ccc(CCNc2cc(C)nc3c(-c4ccccc4)cnn23)cc1OC`, the inhibition is 1.98% (inactive).
For the compound `CCOC(=O)c1ccc(NC(=O)C2CCN(C(=O)c3ccc(OC)c(OC)c3)CC2)cc1`, the inhibition was -6.93% (inactive).
With `O=C(NC1=NCCCCC1)c1cccc2ccccc12` the figure was -1.94% (inactive); with `COc1cccc(CNCCSc2nnnn2C)c1`, 6.16% (inactive).
With `CCNC(=O)N1CCCC(C(=O)c2ccc3cc(OC)ccc3c2)C1` (configuration not stated) the figure was -5.17% (inactive); with `COC(=O)c1ccc(CSc2nnc3c(Cl)cc(Cl)cn23)o1`, -5.19% (inactive).
